Drawing on PMC7862700, “An all-to-all approach to the identification of sequence-specific readers for epigenetic DNA modifications on cytosine”, this text covers binding signal for 1 sequence.

Test in all cases: DAPPL (digital affinity profiling via proximity ligation, sequencing); 10 mM Tris-HCl pH 7.5, 50 mM NaCl, 1 mM DTT, 4% glycerol, room temperature, 30 min; GST-TFs on glutathione beads, 16-mer random dsDNA library, 0.1% formaldehyde crosslink after washing; high values mean tight binding
The target in one assay is T1, FEV (Homo sapiens, UniProt Q99581 1-238).
T1 sequence: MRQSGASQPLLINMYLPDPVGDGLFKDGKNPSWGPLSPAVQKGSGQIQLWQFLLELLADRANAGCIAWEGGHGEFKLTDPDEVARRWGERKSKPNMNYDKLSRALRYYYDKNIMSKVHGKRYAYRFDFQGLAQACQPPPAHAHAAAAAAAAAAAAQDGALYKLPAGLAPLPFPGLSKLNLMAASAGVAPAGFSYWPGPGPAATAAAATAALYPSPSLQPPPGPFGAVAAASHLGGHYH
The conditions noted are these: protein: recombinant; tags: N-terminal GST; dsDNA, one strand shown. An outline of the steps: (§1)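 Binding signal is given per hexamer as its read frequency for a factor divided by its frequency in the tag-only sample. GST-fused human transcription factors were expressed in yeast, captured on glutathione beads, barcoded with DNA and pooled with that sample, then incubated with 200 nmole of a 16-mer random double-stranded DNA library in Tris/NaCl/DTT/glycerol buffer for 30 min at room temperature. The pools were then washed, crosslinked, proximity-ligated, amplified by PCR and sequenced on an Illumina NextSeq500.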

A further assay addresses ETV5 (Homo sapiens, UniProt P41161 1-510). The conditions noted are these: protein: recombinant; tags: N-terminal GST; dsDNA, one strand shown. The procedure, abridged: as §1
The target of the next assay is HSF1 (Homo sapiens, UniProt Q00613 1-529). The conditions noted are these: protein: recombinant; tags: N-terminal GST; chain copies: 3; dsDNA, one strand shown. An outline of the steps:
as §1

Another assay addresses T2, SPIC (Homo sapiens, UniProt Q8N5J4 1-248).
T2 sequence: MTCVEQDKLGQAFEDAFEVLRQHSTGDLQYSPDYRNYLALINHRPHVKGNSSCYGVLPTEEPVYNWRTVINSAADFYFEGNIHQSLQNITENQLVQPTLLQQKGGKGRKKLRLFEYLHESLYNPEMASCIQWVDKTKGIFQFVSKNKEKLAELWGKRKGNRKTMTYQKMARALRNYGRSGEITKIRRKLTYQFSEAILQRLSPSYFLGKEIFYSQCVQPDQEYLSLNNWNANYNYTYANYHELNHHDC
Particulars: protein: recombinant; tags: N-terminal GST; dsDNA, one strand shown. An outline of the steps: as §1

The next assay has as its target ELF4 (Homo sapiens, UniProt Q99607 1-663). The conditions noted are these: protein: recombinant; tags: N-terminal GST; dsDNA, one strand shown. The procedure, abridged:
as §1

Another assay has as its target T3, ELK4 (Homo sapiens, UniProt P28324-2 1-405).
T3 sequence: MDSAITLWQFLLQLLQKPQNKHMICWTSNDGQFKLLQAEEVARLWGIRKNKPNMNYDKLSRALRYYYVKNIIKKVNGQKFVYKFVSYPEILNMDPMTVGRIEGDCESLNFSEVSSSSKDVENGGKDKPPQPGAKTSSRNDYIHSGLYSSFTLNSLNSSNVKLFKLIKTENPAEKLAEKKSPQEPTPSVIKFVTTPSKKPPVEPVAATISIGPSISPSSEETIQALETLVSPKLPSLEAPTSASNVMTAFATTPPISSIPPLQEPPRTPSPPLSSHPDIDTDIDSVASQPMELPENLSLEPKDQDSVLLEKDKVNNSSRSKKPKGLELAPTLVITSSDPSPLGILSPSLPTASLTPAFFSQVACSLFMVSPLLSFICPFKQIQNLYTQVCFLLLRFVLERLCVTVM
The conditions noted are these: protein: recombinant; tags: N-terminal GST; dsDNA, one strand shown. The procedure, abridged:
as §1

The next assay addresses T4, ETV2 (Homo sapiens, UniProt O00321 1-342).
T4 sequence: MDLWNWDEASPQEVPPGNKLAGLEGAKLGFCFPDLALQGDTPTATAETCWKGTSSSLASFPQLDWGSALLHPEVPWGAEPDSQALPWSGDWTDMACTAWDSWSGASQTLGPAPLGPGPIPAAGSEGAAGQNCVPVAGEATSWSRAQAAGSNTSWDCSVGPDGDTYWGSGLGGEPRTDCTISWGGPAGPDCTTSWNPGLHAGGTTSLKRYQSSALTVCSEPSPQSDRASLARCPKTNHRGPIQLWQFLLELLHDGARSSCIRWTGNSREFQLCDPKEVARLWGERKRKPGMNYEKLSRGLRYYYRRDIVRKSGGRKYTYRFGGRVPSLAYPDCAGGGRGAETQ
The conditions noted are these: protein: recombinant; tags: N-terminal GST; dsDNA, one strand shown. The procedure, abridged:
as §1

In another assay the target is T5, ELF3 (Homo sapiens, UniProt P78545 1-371).
T5 sequence: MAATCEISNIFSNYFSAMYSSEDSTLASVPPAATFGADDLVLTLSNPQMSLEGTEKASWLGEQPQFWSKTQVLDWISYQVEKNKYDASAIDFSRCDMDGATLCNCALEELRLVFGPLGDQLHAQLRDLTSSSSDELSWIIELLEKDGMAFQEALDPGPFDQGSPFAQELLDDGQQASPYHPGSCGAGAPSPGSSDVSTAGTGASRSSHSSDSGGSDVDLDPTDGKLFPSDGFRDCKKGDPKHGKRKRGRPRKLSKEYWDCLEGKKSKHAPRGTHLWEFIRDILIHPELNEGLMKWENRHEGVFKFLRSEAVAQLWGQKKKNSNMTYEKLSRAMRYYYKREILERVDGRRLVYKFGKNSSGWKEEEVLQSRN
The conditions noted are these: protein: recombinant; tags: N-terminal GST; dsDNA, one strand shown. An outline of the steps:
as §1

For the next assay, the target named is CRX (Homo sapiens, UniProt O43186 1-299). The conditions noted are these: protein: recombinant; tags: N-terminal GST; dsDNA, one strand shown. An outline of the steps: as §1
A further assay deals with ETV1 (Homo sapiens, UniProt P50549 1-477). The conditions noted are these: protein: recombinant; tags: N-terminal GST; dsDNA, one strand shown. The procedure, abridged:
as §1

In another assay the target is T6, ERF (Homo sapiens, UniProt P50548 1-548).
T6 sequence: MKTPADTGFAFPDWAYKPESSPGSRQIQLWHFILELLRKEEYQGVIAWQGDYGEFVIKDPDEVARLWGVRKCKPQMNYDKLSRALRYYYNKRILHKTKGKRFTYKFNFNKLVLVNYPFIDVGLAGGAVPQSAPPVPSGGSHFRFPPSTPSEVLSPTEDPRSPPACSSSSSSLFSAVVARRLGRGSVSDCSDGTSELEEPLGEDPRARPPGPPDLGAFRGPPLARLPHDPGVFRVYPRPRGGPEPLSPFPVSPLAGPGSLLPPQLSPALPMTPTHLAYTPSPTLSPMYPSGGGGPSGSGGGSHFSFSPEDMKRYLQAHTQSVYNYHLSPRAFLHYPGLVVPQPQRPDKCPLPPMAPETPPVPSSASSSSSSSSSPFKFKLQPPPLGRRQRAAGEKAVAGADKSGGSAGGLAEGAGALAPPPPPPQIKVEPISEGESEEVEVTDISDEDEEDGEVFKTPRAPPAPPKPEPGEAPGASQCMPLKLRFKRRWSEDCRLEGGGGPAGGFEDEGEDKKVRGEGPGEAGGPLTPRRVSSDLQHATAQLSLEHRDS
The conditions noted are these: protein: recombinant; tags: N-terminal GST; dsDNA, one strand shown. An outline of the steps: as §1

For another assay, the target named is T7, ETV3L (Homo sapiens, UniProt Q6ZN32 1-361).
T7 sequence: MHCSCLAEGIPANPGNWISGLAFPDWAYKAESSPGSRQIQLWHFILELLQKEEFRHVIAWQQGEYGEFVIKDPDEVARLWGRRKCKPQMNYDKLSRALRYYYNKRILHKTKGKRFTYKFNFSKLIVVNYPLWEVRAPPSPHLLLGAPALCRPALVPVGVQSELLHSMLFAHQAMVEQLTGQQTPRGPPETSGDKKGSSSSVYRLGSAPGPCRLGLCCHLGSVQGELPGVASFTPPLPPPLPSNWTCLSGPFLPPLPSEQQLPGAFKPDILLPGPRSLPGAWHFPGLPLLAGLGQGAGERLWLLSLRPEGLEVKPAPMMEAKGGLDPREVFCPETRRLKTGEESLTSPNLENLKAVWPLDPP
The conditions noted are these: protein: recombinant; tags: N-terminal GST; dsDNA, one strand shown. The procedure, abridged: as §1

The target of another assay is T8, ETS2 (Homo sapiens, UniProt P15036 1-469).
T8 sequence: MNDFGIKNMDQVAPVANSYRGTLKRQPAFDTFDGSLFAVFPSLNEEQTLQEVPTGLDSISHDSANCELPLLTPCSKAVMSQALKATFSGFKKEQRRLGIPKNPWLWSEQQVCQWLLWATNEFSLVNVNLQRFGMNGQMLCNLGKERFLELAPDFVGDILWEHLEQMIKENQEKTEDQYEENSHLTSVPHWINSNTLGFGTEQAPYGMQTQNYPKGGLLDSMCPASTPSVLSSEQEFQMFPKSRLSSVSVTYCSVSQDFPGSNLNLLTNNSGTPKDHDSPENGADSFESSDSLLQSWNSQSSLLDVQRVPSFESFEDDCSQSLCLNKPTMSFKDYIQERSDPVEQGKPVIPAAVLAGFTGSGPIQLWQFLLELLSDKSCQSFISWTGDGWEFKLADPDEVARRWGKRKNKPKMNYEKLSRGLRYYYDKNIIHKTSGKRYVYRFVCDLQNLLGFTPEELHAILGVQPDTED
Particulars: protein: recombinant; tags: N-terminal GST; dsDNA, one strand shown. An outline of the steps:
as §1

The target of the next assay is T9, SPDEF (Homo sapiens, UniProt O95238 1-335).
T9 sequence: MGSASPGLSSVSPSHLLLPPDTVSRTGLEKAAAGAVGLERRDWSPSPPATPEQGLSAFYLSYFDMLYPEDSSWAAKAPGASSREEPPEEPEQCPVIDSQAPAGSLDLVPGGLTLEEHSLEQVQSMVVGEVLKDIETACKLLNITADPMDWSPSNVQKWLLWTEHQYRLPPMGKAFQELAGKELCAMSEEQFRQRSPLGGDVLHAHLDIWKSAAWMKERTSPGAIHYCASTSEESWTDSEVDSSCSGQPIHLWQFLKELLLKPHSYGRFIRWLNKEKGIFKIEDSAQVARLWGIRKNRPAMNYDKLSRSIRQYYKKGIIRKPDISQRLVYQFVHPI
Particulars: protein: recombinant; tags: N-terminal GST; dsDNA, one strand shown. An outline of the steps: as §1

Another assay concerns the target T10, ETV7 (Homo sapiens, UniProt Q9Y603 1-341).
T10 sequence: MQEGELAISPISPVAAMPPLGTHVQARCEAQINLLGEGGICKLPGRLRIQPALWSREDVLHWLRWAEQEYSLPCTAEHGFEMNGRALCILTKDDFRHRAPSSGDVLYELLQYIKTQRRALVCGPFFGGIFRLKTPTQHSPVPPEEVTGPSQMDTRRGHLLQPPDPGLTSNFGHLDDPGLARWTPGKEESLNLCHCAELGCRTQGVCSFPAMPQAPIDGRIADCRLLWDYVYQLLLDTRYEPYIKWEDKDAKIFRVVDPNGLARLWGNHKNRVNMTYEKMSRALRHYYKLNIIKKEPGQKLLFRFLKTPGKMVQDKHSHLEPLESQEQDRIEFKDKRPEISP
The conditions noted are these: protein: recombinant; tags: N-terminal GST; dsDNA, one strand shown. The procedure, abridged: as §1

A further assay deals with T11, ELF5 (Homo sapiens, UniProt Q9UKW6-2 1-255).
T11 sequence: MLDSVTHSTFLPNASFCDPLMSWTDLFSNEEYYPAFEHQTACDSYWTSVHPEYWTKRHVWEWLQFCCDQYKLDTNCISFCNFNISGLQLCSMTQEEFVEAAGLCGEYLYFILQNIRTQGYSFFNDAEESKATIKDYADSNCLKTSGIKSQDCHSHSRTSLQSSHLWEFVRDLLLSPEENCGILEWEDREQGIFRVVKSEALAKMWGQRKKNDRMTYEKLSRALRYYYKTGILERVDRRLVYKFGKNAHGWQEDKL
Particulars: protein: recombinant; tags: N-terminal GST; dsDNA, one strand shown. The procedure, abridged: as §1

For a further assay, the target named is T12, ETV3 (Homo sapiens, UniProt P41162-2 1-143).
T12 sequence: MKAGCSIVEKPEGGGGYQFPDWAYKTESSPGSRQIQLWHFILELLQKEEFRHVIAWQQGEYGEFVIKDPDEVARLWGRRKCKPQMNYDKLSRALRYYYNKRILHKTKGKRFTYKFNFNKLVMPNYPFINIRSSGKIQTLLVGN
The conditions noted are these: protein: recombinant; tags: N-terminal GST; dsDNA, one strand shown. An outline of the steps:
as §1

The target in the next assay is ETV6 (Homo sapiens, UniProt P41212 1-452). The conditions noted are these: protein: recombinant; tags: N-terminal GST; dsDNA, one strand shown. An outline of the steps: as §1
Sequence of ETV6 (P41212 whole entry): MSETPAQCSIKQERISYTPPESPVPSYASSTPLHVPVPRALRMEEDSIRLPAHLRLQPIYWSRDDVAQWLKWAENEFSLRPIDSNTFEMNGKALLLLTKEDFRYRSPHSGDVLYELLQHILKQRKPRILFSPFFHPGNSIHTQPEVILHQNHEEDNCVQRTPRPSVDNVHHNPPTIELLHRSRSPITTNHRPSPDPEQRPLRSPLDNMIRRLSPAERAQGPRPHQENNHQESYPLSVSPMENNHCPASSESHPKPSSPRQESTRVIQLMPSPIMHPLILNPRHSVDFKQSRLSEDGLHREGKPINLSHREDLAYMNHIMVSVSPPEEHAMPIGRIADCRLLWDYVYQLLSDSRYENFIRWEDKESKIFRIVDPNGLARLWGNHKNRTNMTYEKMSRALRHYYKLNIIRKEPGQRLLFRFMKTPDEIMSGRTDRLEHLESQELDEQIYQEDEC

Sequence of CRX (O43186 whole entry): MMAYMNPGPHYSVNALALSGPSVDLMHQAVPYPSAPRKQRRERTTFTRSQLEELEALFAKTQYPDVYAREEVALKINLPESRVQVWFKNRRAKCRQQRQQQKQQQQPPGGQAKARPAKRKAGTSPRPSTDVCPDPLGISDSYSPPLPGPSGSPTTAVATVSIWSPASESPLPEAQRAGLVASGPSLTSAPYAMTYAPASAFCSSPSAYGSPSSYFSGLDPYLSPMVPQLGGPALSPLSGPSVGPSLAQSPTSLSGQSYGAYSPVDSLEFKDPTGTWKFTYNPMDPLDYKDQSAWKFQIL
Sequence of ETV5 (P41161 whole entry): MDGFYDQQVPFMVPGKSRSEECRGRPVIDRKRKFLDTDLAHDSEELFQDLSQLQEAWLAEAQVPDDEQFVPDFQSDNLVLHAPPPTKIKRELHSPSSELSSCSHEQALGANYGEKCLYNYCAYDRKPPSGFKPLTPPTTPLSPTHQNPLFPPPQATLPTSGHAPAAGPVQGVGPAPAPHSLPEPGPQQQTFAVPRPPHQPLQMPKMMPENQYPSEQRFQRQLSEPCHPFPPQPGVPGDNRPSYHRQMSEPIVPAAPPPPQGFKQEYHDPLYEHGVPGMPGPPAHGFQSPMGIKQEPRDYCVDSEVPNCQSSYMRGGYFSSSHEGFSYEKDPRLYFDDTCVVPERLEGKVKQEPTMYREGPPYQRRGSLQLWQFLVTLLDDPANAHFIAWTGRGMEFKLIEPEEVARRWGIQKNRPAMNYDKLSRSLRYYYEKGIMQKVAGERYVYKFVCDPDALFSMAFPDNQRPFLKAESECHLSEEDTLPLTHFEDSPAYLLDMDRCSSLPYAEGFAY
Sequence of ETV1 (P50549 whole entry): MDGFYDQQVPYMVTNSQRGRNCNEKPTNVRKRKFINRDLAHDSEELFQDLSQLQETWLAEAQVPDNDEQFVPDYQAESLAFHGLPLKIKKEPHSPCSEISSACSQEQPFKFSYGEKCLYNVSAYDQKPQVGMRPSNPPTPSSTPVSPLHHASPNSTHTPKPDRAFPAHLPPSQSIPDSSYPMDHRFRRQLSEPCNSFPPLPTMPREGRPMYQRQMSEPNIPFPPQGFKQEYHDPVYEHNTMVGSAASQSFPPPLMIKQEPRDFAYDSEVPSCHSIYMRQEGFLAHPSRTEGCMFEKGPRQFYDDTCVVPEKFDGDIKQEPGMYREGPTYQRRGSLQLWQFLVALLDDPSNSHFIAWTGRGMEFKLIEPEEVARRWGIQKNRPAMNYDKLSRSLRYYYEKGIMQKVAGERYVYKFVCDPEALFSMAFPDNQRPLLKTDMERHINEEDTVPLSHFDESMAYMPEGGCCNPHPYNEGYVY
Sequence of ELF4 (Q99607 whole entry): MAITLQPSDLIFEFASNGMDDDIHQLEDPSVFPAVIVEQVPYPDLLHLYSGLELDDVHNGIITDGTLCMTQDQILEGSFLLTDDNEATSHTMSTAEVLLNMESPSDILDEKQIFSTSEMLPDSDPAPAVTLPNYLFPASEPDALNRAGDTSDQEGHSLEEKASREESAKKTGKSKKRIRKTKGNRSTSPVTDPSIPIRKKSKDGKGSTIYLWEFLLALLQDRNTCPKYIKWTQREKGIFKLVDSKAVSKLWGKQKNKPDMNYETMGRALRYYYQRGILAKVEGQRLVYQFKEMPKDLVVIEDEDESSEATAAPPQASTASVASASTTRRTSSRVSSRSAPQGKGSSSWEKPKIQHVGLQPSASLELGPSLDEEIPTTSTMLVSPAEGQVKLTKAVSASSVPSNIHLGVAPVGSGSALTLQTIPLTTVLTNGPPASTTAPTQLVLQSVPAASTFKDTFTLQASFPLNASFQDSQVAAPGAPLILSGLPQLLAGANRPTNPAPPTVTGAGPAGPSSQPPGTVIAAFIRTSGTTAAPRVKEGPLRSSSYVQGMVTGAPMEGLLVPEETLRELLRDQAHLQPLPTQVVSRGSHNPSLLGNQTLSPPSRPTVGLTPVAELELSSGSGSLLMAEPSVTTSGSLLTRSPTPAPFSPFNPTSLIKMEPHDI
Sequence of HSF1 (Q00613 whole entry): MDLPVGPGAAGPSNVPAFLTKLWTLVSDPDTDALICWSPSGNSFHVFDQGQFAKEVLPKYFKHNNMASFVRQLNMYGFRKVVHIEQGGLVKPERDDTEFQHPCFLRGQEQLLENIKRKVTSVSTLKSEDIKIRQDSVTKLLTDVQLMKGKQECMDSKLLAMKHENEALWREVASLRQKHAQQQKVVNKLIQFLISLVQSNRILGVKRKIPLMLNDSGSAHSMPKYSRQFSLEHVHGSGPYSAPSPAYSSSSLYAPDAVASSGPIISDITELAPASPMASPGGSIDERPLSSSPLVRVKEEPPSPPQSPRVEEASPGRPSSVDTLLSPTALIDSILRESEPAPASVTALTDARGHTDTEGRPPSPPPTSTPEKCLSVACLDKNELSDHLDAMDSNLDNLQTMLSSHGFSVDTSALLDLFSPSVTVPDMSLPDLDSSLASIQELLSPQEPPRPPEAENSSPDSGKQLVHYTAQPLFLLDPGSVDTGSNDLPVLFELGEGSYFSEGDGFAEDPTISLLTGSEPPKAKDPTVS

For the sequence ATAACA, the binding signal is 1.28 fold enrichment (6-mer frequency, TF over GST control) with FEV; 1.25 fold enrichment (6-mer frequency, TF over GST control) with ETV5; 1.2 fold enrichment (6-mer frequency, TF over GST control) with HSF1; 1.31 fold enrichment (6-mer frequency, TF over GST control) with SPIC; 1.28 fold enrichment (6-mer frequency, TF over GST control) with ELF4; 1.2 fold enrichment (6-mer frequency, TF over GST control) in the assay with ELK4. Also, the binding signal was 1.28 fold enrichment (6-mer frequency, TF over GST control) with ETV2; 1.21 fold enrichment (6-mer frequency, TF over GST control) with ELF3; 1.39 fold enrichment (6-mer frequency, TF over GST control) with CRX; 1.24 fold enrichment (6-mer frequency, TF over GST control) with ETV1; 1.31 fold enrichment (6-mer frequency, TF over GST control) with ERF; 1.28 fold enrichment (6-mer frequency, TF over GST control) with ETV3L. Besides, the binding signal is 1.27 fold enrichment (6-mer frequency, TF over GST control) with ETS2; 1.21 fold enrichment (6-mer frequency, TF over GST control) with SPDEF; 1.32 fold enrichment (6-mer frequency, TF over GST control) in the assay with ETV7; 1.28 fold enrichment (6-mer frequency, TF over GST control) with ELF5; 1.2 fold enrichment (6-mer frequency, TF over GST control) in the assay with ETV3; 1.26 fold enrichment (6-mer frequency, TF over GST control) in the assay with ETV6.
